Source: PubChem BioAssay AID1159580 (chemical genetic matrix, 2015)
The whole screen tested about 5,500 compounds, of which about 2,000 (36%) were called active. Roughly 18% stayed inconclusive and do not appear here. Cut-off read from the data, not from the text of the source: active = normalized growth mostly below about 0.91 (no sharp cut-off); inconclusive = no clear call, values can overlap the other calls; inactive = mostly above about 0.92. The list shows a part of the results.

Experiment: chemical genetic growth profiling, strain panel (AID 1159580);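 note: tested at 20 µM; growth read once vehicle control cultures reached saturation at 30 °C; 1 = growth at the plate median or of vehicle wells; lower values mean less growth of the strain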
Conditions: S. cerevisiae deletion strains, growth OD

Measured: normalized growth

COc1cccc(C(=O)C(C#N)=C(SC)SC)c1
inactive: locus YJL128C, strain PBS2, hits give low values 0.89 | locus YPR106W, strain ISR1, hits give low values 0.893 | locus YPR111W, strain DBF20, hits give low values 0.902 | strain NNK1, hits give low values 0.89
active: locus YAR019C, strain CDC15, hits give low values 0.875 | locus YBL105C, strain PKC1, hits give low values 0.88 | locus YBR135W, strain CKS1, hits give low values 0.87 | locus YBR136W, strain MEC1, hits give low values 0.879 | locus YBR160W, strain CDC28, hits give low values 0.878 | locus YDL017W, strain CDC7, hits give low values 0.881 | locus YDL028C, strain MPS1, hits give low values 0.884 | locus YDL101C, strain DUN1, hits give low values 0.901 | locus YDL108W, strain KIN28, hits give low values 0.894 | locus YDL132W, strain cdc53, hits give low values 0.874 | locus YDL214C, strain PRR2, hits give low values 0.429 | locus YDR052C, strain DBF4, hits give low values 0.879 | locus YDR054C, strain cdc34, hits give low values 0.855 | locus YDR226W, strain ADK1, hits give low values 0.87 | locus YDR477W, strain SNF1, hits give low values 0.393 | locus YER123W, strain YCK3, hits give low values 0.256 | locus YER133W, strain GLC7, hits give low values 0.295 | locus YFL009W, strain cdc4, hits give low values 0.869 | locus YFL029C, strain CAK1, hits give low values 0.872 | locus YFR003C, strain YPI1, hits give low values 0.88 | locus YFR019W, strain FAB1, hits give low values 0.287 | locus YFR028C, strain CDC14, hits give low values 0.868 | locus YGR040W, strain KSS1, hits give low values 0.331 | locus YGR052W, strain FMP48, hits give low values 0.294 | locus YGR092W, strain DBF2, hits give low values 0.206 | locus YHR030C, strain SLT2, hits give low values 0.192 | locus YHR079C, strain IRE1, hits give low values 0.307 | locus YHR082C, strain KSP1, hits give low values 0.298 | locus YHR205W, strain SCH9, hits give low values 0.321 | locus YIL147C, strain SLN1, hits give low values 0.885 | locus YJL095W, strain BCK1, hits give low values 0.264 | locus YJL157C, strain FAR1, hits give low values 0.37 | locus YJR016C, strain ILV3, hits give low values 0.874 | locus YJR066W, strain TOR1 (second series), hits give low values 0.275 | locus YJR066W, strain TOR1, hits give low values 0.268 | locus YKL048C, strain ELM1, hits give low values 0.45 | locus YKL067W, strain YNK1, hits give low values 0.508 | locus YKL101W, strain HSL1, hits give low values 0.434 | locus YKL193C, strain SDS22, hits give low values 0.886 | locus YKL203C, strain TOR2, hits give low values 0.291 | locus YLR113W, strain HOG1, hits give low values 0.324 | locus YLR133W, strain CKI1, hits give low values 0.44 | locus YLR403W, strain SFP1, hits give low values 0.265 | locus YML070W, strain DAK1, hits give low values 0.346 | locus YMR001C, strain CDC5, hits give low values 0.876 | locus YMR205C, strain PFK2 (second series), hits give low values 0.526 | locus YMR277W, strain FCP1, hits give low values 0.881 | locus YNL006W, strain LST8, hits give low values 0.887 | locus YNL020C, strain ARK1, hits give low values 0.432 | locus YNL161W, strain CBK1, hits give low values 0.871 | locus YNL183C, strain NPR1, hits give low values 0.298 | locus YNL207W, strain RIO2, hits give low values 0.88 | locus YNL222W, strain SSU72, hits give low values 0.891 | locus YNL307C, strain MCK1 (second series), hits give low values 0.293 | locus YOL078W, strain AVO1, hits give low values 0.868 | locus YOL136C, strain PFK27, hits give low values 0.301 | locus YOR061W, strain CKA2, hits give low values 0.423 | locus YOR119C, strain RIO1, hits give low values 0.317 | locus YOR231W, strain MKK1, hits give low values 0.366 | locus YOR329C, strain SCD5, hits give low values 0.872 | locus YPL031C, strain PHO85, hits give low values 0.309 | locus YPL153C, strain RAD53, hits give low values 0.387 | locus YPL204W, strain HRR25, hits give low values 0.294 | locus YPL209C, strain IPL1, hits give low values 0.877 | locus YPL256C, strain CLN2, hits give low values 0.292 | locus YPR025C, strain CCL1, hits give low values 0.875 | strain TSCII, hits give low values 0.867
